According to PubChem BioAssay AID2566 (National Center for Advancing Translational Sciences (NCATS), 2010):
“And” between values parts separate entries of the source, which are not always exact repeats. Equal entries are not always repeated. Results filed as inconclusive are left out. The source made the active and inactive calls.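 How the source made its calls: active means compound that pushes labeled neuropeptide S off its receptor in a binding test; inconclusive means all other tested compounds; inactive means none, nothing was called inactive.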

What follows are molecules tested against Neuropeptide S receptor (Homo sapiens) (UniProt Q6W5P4) (assay: Confirmation Concentration-Response Assay for Antagonists of the Neuropeptide S Receptor: Radioligand Displacement, SAR for Probe). Conditions: CHO-hNPSR, [125I]Y10-NPS displacement, 1.5 h.
Source text: NIH Chemical Genomics Center [NCGC] NIH Molecular Libraries Probe Production centers Network [MLPCN] MLPCN Grant: X01-DA026210-01 Assay Submitter (PI): Heilig, Markus Alexander NCGC Assay Overview: Neuropeptide S receptor (NPSR), previously known as GPR154, is a recently de-orphanized G protein coupled receptor. Its endogenous ligand is the 20 amino acids peptide Neuropeptide S (NPS). […] NPS and its receptor are found in various tissues. Specifically they are highly expressed in brain areas that have been implicated in modulation of arousal, stress and anxiety. Central administration of NPS in mice produces an unusual profile of activity by inducing wakefulness and arousal, while at the same time suppressing anxiety. Therefore, NPSR may represent a novel drug target for the treatment of sleep and anxiety disorders. As one method of confirming the specific activity of compounds active in the primary screen (AID 1461), we developed an assay to measure the displacement of radio-labeled native ligand, NPS, from its receptor in vitro.
The assay was carried out as described (Xu et al. (2004) Neuron, 43: 487-497) with minor modification. Y10-NPS labeled with 125I was bought from NEN Perkin Elmer (Boston, MA). CHO cells stably expressing human NPSR were seeded into 24-well plates and cultured until reaching 90-95% confluency. Cells were washed with 1ml PBS once and then incubated with radioligand with or without compounds or in DMEM medium containing 0.1% bovine serum albumin at 20C for 1.5 hr. Increasing concentrations of compounds or unlabeled human NPS were used to compete with 0.15 nM [125I] Y10-NPS. Nonspecific binding was determined in the presence of 1 uM unlabeled human NPS. Cells were washed twice with cold PBS and lysed with 1 N NaOH. Bound radioactivity was counted in a liquid scintillation counter.

Chain of Neuropeptide S receptor (Homo sapiens) (Q6W5P4 whole entry, looked up): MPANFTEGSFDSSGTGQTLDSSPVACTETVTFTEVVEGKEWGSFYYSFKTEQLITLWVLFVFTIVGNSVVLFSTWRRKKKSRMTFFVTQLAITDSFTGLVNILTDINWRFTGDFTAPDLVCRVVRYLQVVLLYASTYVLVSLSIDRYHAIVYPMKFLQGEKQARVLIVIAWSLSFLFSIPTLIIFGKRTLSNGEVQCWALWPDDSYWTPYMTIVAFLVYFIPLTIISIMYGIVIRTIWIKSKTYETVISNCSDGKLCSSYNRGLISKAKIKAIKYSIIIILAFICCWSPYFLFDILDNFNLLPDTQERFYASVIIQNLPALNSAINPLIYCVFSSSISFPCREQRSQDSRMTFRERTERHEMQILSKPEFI

Potency, active:
O=C1OC(c2ccccc2)(c2ccccc2)N2CCN(C(=O)NCc3ccc(F)cc3)CC12 (centres undefined) 5.93 nM
COc1cccc(C2c3c(ncn(-c4ccccc4)c3=N)Oc3ccc4ccccc4c32)c1 (centres undefined) 266 nM
COc1ccc(C2c3c(ncn(CCN4CCOCC4)c3=N)Oc3ccc4ccccc4c32)cc1OC (centres undefined) 256 nM and 190 nM
N#CC1=C(NC=NCc2ccccc2)Oc2ccc3ccccc3c2C1c1ccccc1 (centres undefined) 322 nM
CCOC(=O)CC(=O)Nc1ncnc2c1C(c1ccccc1)c1c(ccc3ccccc13)O2 (centres undefined) 616 nM
CCOC(=O)C1CCCN(c2ncnc3c2oc2ccccc23)C1 (centres undefined) 26400 nM
CCC(C)(CCN1CCOCC1)N(Cc1cc2ccccc2n(C)c1=O)C(=O)C1CCCCC1 (centres undefined) 6.54 nM
N=c1c2c(ccn1-c1ccccc1)Oc1ccc3ccccc3c1C2c1ccccc1 (centres undefined) 367 nM
COc1cccc(C2c3c(ncn(CCN4CCOCC4)c3=N)Oc3ccc4ccccc4c32)c1 (centres undefined) 439 nM
